Measured values: PubChem BioAssay (NCI)
This is part of a sample that, as a whole, favours compounds with a hit. Of some 83,000 tested, about 20% had one in any assay.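 Note: values are percent growth. 100 is the growth of untreated cells, values between 100 and 0 indicate rising inhibition; between -100 and 0 indicates cell death.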 Values without a mark were called inactive. The source made the active and inactive calls. The calls were made as follows: active = growth percent below 10; inactive = the rest.

The compounds below were run on ACHN renal (assay: NCI-60 one-dose screen, 48 h (100 = growth as untreated, 0 = no growth, -100 = all killed)). Details: 10 µM unless noted.

Compound | growth
O=C(Nc1ccc(O)cc1)C(Cl)(Cl)Cl | 104%
CCCOC(=O)N[C@H]1CCc2c(Br)c(OC)c(OC)c(OC)c2-c2ccc(SC)c(=O)cc21 | 27.6%
CCOC(=O)[C@@H](C)C[C@H](Cc1ccccc1)NC(=O)c1csc([C@@H](C[C@H](C(C)C)N(C)C(=O)[C@@H](NC(=O)[C@H]2CCCCN2C)C(C)(C)CC)OC(C)=O)n1 | 2.48% (active)
CN1CC(CNC(=O)OCc2ccccc2)CC2c3cccc4c3c(cn4C)CC21 (configuration not stated) | 39.7%
COc1ccc(NC([Se])=NC23CC4CC(CC(C4)C2)C3)cc1 | 0.201% (active)
ClCCN(CCCl)c1ccc(/C=N\N=C\c2ccc(N(CCCl)CCCl)cc2)cc1 | 40.1%
C[C@@]12CC=C3c4nc(Nc5cccc(O)c5)sc4CC[C@]3(C)[C@H]1CC[C@]1(C)C(=O)CC[C@@H]21 | 5.12% (active)
O=[N+]([O-])/C=C\c1ccc(Cl)c(Cl)c1 | 78.4%
CC(C)OC(=O)[C@H](C)NP(=O)(Oc1ccccc1)C1CCCN(O)C1=O (some centres not stated) | 79.4%
COC(=O)CCC1=C(C)c2cc3[n-]c(cc4nc(cc5[n-]c(cc1n2)c(CCC(=O)OC)c5C)C=C4C)cc3C.[Cd+2] | 67.9%
C=CCn1cc(C=C2C(=O)N(C)C(=O)N(C)C2=O)c2ccccc21 | 98.9%
COC(=O)[C@@H](C)C[C@H](Cc1ccccc1)NC(=O)c1nc([C@@H](C[C@H](C(C)C)N(C)C(=O)[C@@H](NC(=O)[C@H]2C[C@H](O)CCN2C)C(C)C)OC(C)=O)sc1C(C)C | 10.8%
N#CC1C(C#N)C2CCC1C1C2N1c1ccccc1 (configuration not stated) | 97.4%
CC(C)(NC(=O)O[C@@H]1CN2CCC1CC2)c1csc(-c2ccc(F)cc2)n1 | 98.4%
CCC(C)(C)[C@H](NC(=O)[C@H]1CCCCN1C)C(=O)N(C)[C@H](C[C@@H](OC(C)=O)c1nc(C(=O)N[C@@H](Cc2ccccc2)C[C@H](C)C(=O)O)cs1)C(C)C | 11.4%
C[C@]12CCc3sc(-c4ccccc4O)nc3C1=CC[C@@H]1[C@@H]2CC[C@]2(C)C(=O)CC[C@@H]12 | 98.8%
CCOC(=O)N1CC1 | 94.8%
N#CC1(C#N)C(c2ccc(N(CCCl)CCCl)cc2)OC23CCCCC2C1(C#N)C(=N)O3 (configuration not stated) | 50.2%
C=CCCCN=C=S | 77.9%

Compound | growth
Cc1cccc(N2CCN(C(C)C#N)CC2)c1 (configuration not stated) | 104%
O=C(Nc1ccc([N+](=O)[O-])cc1)C(Cl)(Cl)Cl | 86.9%
COP(=S)(N1CC1)N1CC1 | 103%
O=C(N/N=C\c1ccc(N(CCCl)CCCl)cc1)c1cccc([N+](=O)[O-])c1 | 94.4%
CC(=O)OC[C@]1(C)C=C2C(=O)[C@](C)(O)C3(CC3)C(C)=C2[C@H]1O | -12.4% (active)
CS(=O)(=O)CCN1CC2CCCC(C2)C1 | 97.7%
CCOC(=O)[C@@H](C)C[C@H](Cc1ccccc1)NC(=O)c1csc([C@@H](C[C@H](C(C)C)N(C)C(=O)[C@@H](NC(=O)[C@H]2C[C@H](O)CCN2C)C(C)C)OC(C)=O)n1 | 19.7%
CNCc1cccnc1 | 106%
Cn1cc(C=O)c2nccnc21 | 109%
Cc1cc(N(CCCl)CCCl)ccc1C=Nc1ccccc1-c1ccccc1 | 34.4%
CNC(=O)Oc1ccc2c(c1)OCO2 | 99.3%
COc1ccc(N(CC(=O)NCCC[Te]c2ccccc2)C(=O)CCSC2=C(C)C(=O)c3ccccc3C2=O)cc1 | -51.4% (active)
Cn1cccc1C1CC(=O)N(CCC[Se]C#N)C1=O (configuration not stated) | -4.46% (active)
CC1(C)[C@H](O)[C@H](F)C[C@@]2(C)Oc3ccc(C(=O)Nc4ccc5c(c4)NC(=O)C54CCN(CCCCC#N)CC4)cc3C[C@H]12 | 43.1%
CCOC(=O)[C@@H](C)C[C@H](Cc1ccccc1)NC(=O)c1nc([C@@H](C[C@H](C(C)C)N(C)C(=O)[C@@H](NC(=O)[C@H]2CCCCN2C)C(C)C)OC(C)=O)sc1CCOCc1ccccc1 | -22% (active)
C[C@]12CCc3sc(-c4cccc(F)c4)nc3C1=CC[C@@H]1[C@@H]2CC[C@]2(C)C(=O)CC[C@@H]12 | 11.9%
COC(=O)[C@H](C[C@H](Cc1ccccc1)NC(=O)c1csc([C@@H](C[C@H](C(C)C)N(C)C(=O)[C@@H](NC(=O)[C@H]2CCCCN2C)C(C)C)OC(C)=O)n1)NC(=O)OCc1ccccc1 | 13.5% [8.5 µM]
C[C@]12CC[C@H]3[C@@H](C[C@@H]4SC(Nc5ccccc5)=N[C@@]45CC(O)CC[C@]35C)[C@@H]1CCC2O (some centres not stated) | 36.8%
